Data published in PubChem BioAssay (Tox21).
A number with no mark means an inactive call. Results filed as inconclusive are left out. Entries that show only a call come without a potency. Calls of active or inactive are those of the source. Unless noted, calls come from the whole dose curve.

Experiments:
[1] = Nuclear factor erythroid 2-related factor 2/antioxidant responsive element (Nrf2/ARE) small molecule agonists: qHTS cell viability counter screen in human keratinocytes (AID 1919968; active = well fitted curve in the direction sought with a large enough effect in the repeat runs; an effect the other way counts as inactive or inconclusive; note: nearly all actives have a fitted effect of over 55% in size; note: potency is the fitted concentration of half-maximal effect)
Method in brief: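 Measured as CellTiter-Fluor fluorescence, this readout tracks cytotoxicity in the same wells as the ARE-luciferase screen. HaCaT reporter cells (1,500/well) received compounds after a 5 h pre-incubation and were exposed for 23 h.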

[2] = Nuclear factor erythroid 2-related factor 2/antioxidant responsive element (Nrf2/ARE) small molecule agonists: luciferase reporter gene qHTS assay in human keratinocytes (AID 1919969); note: nearly all actives have a fitted effect of over 35% in size; note: potency is the fitted concentration of half-maximal effect
[3] = target: Gonadotropin-releasing hormone receptor (Homo sapiens) (UniProt P30968); assay: Human gonadotropin-releasing hormone receptor (GnRHR) small molecule agonists, calcium flux assay in GnRHR-HEK293 cells (AID 1920063); note: nearly all actives have a fitted effect of over 35% in size
Method in brief: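 Fluorescence kinetics (480 nm excitation, 540 nm emission; 3 min, 1 s steps) report calcium mobilisation in human GnRHR-HEK293 cells in agonist mode. Dye incubation: 1 h, 37 C.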

[4] = target: KiSS-1 receptor (Homo sapiens) (UniProt Q969F8); assay: Human kisspeptin (KISS1R) small molecule agonists, calcium flux assay in KISS1R-HEK293 cells (AID 1920064; active = well fitted curve in the direction sought with a large enough effect in the repeat runs; an effect the other way counts as inactive or inconclusive)
Method in brief: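 Measures KISS1R agonism through calcium-sensitive dye fluorescence in stably transfected HEK293 cells, read for 3 min after pin-tool compound delivery; 15-point titrations in triplicate.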

[5] = G protein-coupled receptor (GPCR) small molecule agonists, calcium flux assay: HEK293 wild type cell line counter screen (AID 1920065)
Method in brief: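 Readout: fluorescence at 480 nm excitation/540 nm emission, sampled at 1 s intervals for 3 min. Cells had been cultured 18 h, then dye-loaded 1 h at 37 C before compound or ATP addition.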

[6] = p53 small molecule agonists, cell-based qHTS assay with human liver microsomes: qHTS cell viability counter screen (AID 1963579); note: nearly all actives have a fitted effect of over 45% in size
Method in brief: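 p53RE-bla cells (4,000/well) were pre-incubated 5 h at 37 C, then given compounds in DMSO plus human liver microsomes (0.5 mg/mL final) and NADPH (0.5 mg/mL final) for 16 h at 37 C. Viability was read by CellTiter-Glo luminescence.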

[7] = p53 small molecule agonists, cell-based qHTS assay with rat liver microsomes: qHTS cell viability counter screen (AID 1963580); note: nearly all actives have a fitted effect of over 45% in size
Method in brief: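 HCT-116 p53RE-bla, 4,000 cells/well, 5 h pre-incubation; cpd + rat liver microsomes 0.5 mg/mL + NADPH 0.5 mg/mL (final); 16 h, 37 C; CellTiter-Glo, 30 min RT; luminescence.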

[8] = p53 small molecule agonists, cell-based qHTS assay: qHTS cell viability counter screen (AID 1963581); note: nearly all actives have a fitted effect of over 45% in size
Method in brief: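 In the same plates used for the p53 bla reporter, HCT-116 cells given compounds for 16 h at 37 C received CellTiter-Glo; luminescence was recorded 30 min later at room temperature.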

[9] = target: 5-hydroxytryptamine receptor 2A (Homo sapiens) (UniProt P28223); assay: 5-hydroxytryptamine receptor 2A (HTR2A) small molecule antagonists, cell-based qHTS assay (AID 1963586); note: nearly all actives have a fitted effect of over 45% in size
Method in brief: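 Antagonist-mode intracellular calcium assay: DOI (4 nM) added after 5 min compound pre-incubation at room temperature to dye-loaded HTR2A-CHO cells. Fluorescence followed for 3 min, sampled every second.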

[10] = target: 5-hydroxytryptamine receptor 2A (Homo sapiens) (UniProt P28223); assay: 5-hydroxytryptamine receptor 2A (HTR2A) small molecule agonists, cell-based qHTS assay (AID 1963587); note: nearly all actives have a fitted effect of over 30% in size
Method in brief: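 Kinetic calcium-flux fluorescence (2 min, 1 sec intervals) after compound addition in agonist mode. HTR2A-CHO cells were cultured 18 h, then dye-loaded 1 h at 37 C.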

[11] = target: Muscarinic acetylcholine receptor M1 (Homo sapiens) (UniProt P11229); assay: Cholinergic receptor muscarinic 1 (CHRM1) small molecule antagonists, cell-based qHTS assay (AID 1963588); note: nearly all actives have a fitted effect of over 40% in size; note: potency is the fitted concentration of half-maximal effect
Method in brief: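 CHRM1-CHO calcium-flux assay, antagonist mode. Cells were seeded 18 h, dye-loaded 1 h at 37 C and given compound for 5 min at RT, then acetylcholine was added at 50nM. FDSS fluorescence was read 3 min; 15 concentrations, three runs.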

[12] = target: Muscarinic acetylcholine receptor M1 (Homo sapiens) (UniProt P11229); assay: Cholinergic receptor muscarinic 1 (CHRM1) small molecule agonists, cell-based qHTS assay (AID 1963589); note: nearly all actives have a fitted effect of over 35% in size
Method in brief: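 Each compound was tested at 15 concentrations across three independent runs on dye-loaded CHO cells stably expressing human CHRM1, reading intracellular calcium fluorescence kinetically at 1 sec intervals.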

[13] = cAMP Responsive Elements (CRE) small molecule agonists, cell-based qHTS assay (AID 1963590)
Method in brief: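 Cell line: CRE-bla HEK 293T; medium DMEM/10% dialyzed FBS/0.1 mM NEAA/1 mM pyruvate/25 mM HEPES; 3 h compound exposure; beta-lactamase FRET readout after 2 h substrate loading at RT.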

[14] = target: Beta-2 adrenergic receptor (Homo sapiens) (UniProt P07550); assay: Adrenergic beta2 receptor (ADRB2) small molecule antagonists, cell-based qHTS assay (AID 1963592); note: series mostly up to about 92 µM; nearly all actives have a fitted effect of over 50% in size
Method in brief: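 Cells (CHO, stable ADRB2 overexpression) incubated 18-20hr at 37C; compounds added from DMSO; agonist mix (1nM isoproterenol, 100uM IBMX, 25uM Ro-20-1724) added; 0.5hr RT; d2-cAMP and anti-cAMP-cryptate added; 1hr RT; 665/615 nm read.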

[15] = target: Beta-2 adrenergic receptor (Homo sapiens) (UniProt P07550); assay: Adrenergic beta2 receptor (ADRB2) small molecule agonists, cell-based qHTS assay (AID 1963593);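 note: CHO cells stably overexpressing human ADRB2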
Method in brief: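 CHO cells stably over-expressing ADRB2 were plated overnight at 37C, then dosed with compounds plus a stimulation mix containing 100uM IBMX and 25uM Ro-20-1724 for 0.5hr at room temperature. cAMP was measured by HTRF competition, 1hr.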

[16] = target: D(2) dopamine receptor (Homo sapiens) (UniProt P14416); assay: Dopamine D2 receptor (DRD2) small molecule agonists, cell-based qHTS assay (AID 1963594); note: nearly all actives have a fitted effect of over 35% in size
Method in brief: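 cAMP accumulation in DRD2-HEK293 cells measured by HTRF after 1 h detection; compounds added 10 min before NKH477 (200nM […]) forskolin-analogue stimulation, 30 min at room temperature, with Ro20-1724 present at 0.1 mM final.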

[17] = target: D(2) dopamine receptor (Homo sapiens) (UniProt P14416); assay: Dopamine D2 receptor (DRD2) small molecule antagonists, cell-based qHTS assay (AID 1963595; active = well fitted inhibition curve with a large enough effect in the signal ratio in the repeat runs, with a control signal flat; the % refers to the signal ratio)
Method in brief: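 Human DRD2 antagonist qHTS measuring cAMP by HTRF. The cells are exposed to compound for 10 min, then to NKH477 (200 nM) and quinpirole (12 nM) for 30 min at RT, with Ro20-1724 (0.1 mM) present throughout.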

[18] = cAMP Responsive Elements (CRE) small molecule antagonists, cell-based qHTS assay (AID 1963591; active = well fitted inhibition curve with a large enough effect in the signal ratio in the repeat runs, not every such curve was filed as active; the % refers to the signal ratio)
Method in brief: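 Inhibition of NKH477-driven (0.25 uM final) CRE-beta-lactamase signal in HEK293T cells, 3 h compound exposure at 37 °C, detected by FRET substrate fluorescence.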

Beta-2 adrenergic receptor (Homo sapiens), sequence (P07550 whole entry, looked up): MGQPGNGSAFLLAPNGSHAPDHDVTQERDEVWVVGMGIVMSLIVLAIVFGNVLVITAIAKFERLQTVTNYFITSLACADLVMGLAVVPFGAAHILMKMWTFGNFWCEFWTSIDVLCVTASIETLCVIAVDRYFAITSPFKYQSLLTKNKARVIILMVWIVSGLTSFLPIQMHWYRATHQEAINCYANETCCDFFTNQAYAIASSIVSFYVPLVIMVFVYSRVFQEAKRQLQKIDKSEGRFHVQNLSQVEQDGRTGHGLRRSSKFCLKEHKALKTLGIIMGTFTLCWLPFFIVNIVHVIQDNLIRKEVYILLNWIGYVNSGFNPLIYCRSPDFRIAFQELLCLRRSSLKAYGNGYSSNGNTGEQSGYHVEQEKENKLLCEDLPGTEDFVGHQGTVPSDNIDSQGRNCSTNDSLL
5-hydroxytryptamine receptor 2A (Homo sapiens), sequence (P28223 whole entry, looked up): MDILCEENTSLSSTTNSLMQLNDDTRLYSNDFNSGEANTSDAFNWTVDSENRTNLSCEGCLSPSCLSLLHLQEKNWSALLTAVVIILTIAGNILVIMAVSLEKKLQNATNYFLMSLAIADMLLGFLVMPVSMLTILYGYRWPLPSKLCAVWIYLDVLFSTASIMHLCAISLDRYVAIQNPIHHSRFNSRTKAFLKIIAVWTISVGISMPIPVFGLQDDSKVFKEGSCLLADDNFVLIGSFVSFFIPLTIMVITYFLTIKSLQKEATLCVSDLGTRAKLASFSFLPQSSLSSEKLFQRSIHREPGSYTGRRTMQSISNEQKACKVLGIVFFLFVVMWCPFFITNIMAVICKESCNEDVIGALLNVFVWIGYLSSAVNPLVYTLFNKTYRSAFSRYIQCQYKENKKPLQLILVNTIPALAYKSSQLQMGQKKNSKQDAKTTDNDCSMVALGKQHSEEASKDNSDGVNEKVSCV
Gonadotropin-releasing hormone receptor (Homo sapiens), sequence (P30968 whole entry, looked up): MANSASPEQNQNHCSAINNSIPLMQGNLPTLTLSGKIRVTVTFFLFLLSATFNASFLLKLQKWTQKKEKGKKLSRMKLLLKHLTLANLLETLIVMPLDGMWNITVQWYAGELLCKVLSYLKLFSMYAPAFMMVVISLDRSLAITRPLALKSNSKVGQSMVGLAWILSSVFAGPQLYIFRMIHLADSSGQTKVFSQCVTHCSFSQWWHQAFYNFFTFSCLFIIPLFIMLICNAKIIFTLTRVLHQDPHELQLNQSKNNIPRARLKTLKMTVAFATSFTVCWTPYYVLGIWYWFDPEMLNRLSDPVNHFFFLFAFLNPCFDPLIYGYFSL
D(2) dopamine receptor (Homo sapiens), sequence (P14416 whole entry, looked up): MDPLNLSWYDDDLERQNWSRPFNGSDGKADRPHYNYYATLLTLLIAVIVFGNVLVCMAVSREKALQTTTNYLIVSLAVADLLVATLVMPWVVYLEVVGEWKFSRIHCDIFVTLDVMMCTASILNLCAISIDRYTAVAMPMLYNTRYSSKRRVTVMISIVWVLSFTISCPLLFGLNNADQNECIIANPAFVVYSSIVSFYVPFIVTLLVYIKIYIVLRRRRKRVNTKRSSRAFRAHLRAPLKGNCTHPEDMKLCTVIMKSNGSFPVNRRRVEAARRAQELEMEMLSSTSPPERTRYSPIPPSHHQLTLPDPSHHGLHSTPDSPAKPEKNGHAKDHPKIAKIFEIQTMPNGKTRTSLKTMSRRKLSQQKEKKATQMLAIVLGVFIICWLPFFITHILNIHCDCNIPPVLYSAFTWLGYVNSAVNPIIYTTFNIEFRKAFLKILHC
KiSS-1 receptor (Homo sapiens), sequence (Q969F8 whole entry, looked up): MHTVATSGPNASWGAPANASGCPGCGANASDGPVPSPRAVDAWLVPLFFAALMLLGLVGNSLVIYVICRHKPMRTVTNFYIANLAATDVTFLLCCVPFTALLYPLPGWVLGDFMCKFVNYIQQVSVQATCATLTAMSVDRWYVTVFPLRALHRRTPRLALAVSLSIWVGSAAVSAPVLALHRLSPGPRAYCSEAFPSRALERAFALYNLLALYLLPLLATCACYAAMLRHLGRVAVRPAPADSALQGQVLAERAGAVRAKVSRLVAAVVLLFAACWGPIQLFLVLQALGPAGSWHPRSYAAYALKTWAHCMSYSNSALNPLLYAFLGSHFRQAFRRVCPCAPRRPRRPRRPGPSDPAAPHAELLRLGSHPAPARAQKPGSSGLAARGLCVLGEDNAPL
Muscarinic acetylcholine receptor M1 (Homo sapiens), sequence (P11229 whole entry, looked up): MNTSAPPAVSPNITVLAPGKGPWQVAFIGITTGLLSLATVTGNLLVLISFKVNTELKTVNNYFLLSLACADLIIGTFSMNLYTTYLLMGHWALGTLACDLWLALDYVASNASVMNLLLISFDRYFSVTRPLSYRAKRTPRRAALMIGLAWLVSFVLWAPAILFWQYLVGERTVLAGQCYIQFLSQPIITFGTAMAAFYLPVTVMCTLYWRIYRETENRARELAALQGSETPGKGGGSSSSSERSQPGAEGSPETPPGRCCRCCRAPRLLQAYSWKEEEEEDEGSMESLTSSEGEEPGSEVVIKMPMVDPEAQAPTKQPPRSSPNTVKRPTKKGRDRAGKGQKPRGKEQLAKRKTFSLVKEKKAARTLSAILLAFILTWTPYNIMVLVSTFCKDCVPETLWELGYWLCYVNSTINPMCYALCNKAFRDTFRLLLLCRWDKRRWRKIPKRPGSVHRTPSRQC

| SMILES | Potency [1] | Potency [2] | Potency [3] | Potency [4] | Potency [5] | Potency [6] | Potency [7] | Potency [8] | Potency [9] | Potency [10] | Potency [11] | Potency [12] | Potency [13] | Potency [14] | Potency [15] | Potency [16] | Potency [17] | Potency [18] |
| --- | --- | --- | --- | --- | --- | --- | --- | --- | --- | --- | --- | --- | --- | --- | --- | --- | --- | --- |
| COCCCOCCCOC | inactive | inactive | inactive | inactive | inactive | inactive | inactive | inactive | inactive | inactive | inactive | inactive | inactive | inactive | inactive |  |  |  |
| COC(=O)CC(C)=O | inactive | inactive | inactive | inactive | inactive | inactive | inactive | inactive | inactive | inactive | inactive | inactive |  | inactive |  | inactive | inactive |  |
| COC(Cc1ccccc1)OC | inactive | inactive | inactive | inactive | inactive | inactive | inactive | inactive | inactive | inactive | inactive | inactive | inactive |  | inactive | inactive | inactive | inactive |
| CCCCCCCOC(=O)CCC | inactive | inactive | inactive | inactive | inactive | inactive | inactive | inactive | inactive | inactive | inactive | inactive | inactive | inactive | inactive | inactive | inactive |  |
| CCOc1ccc2[nH]cc(C(=O)NCc3ccccc3)c(=O)c2n1 | inactive | inactive | inactive | inactive | inactive | inactive | inactive | inactive | inactive | inactive | inactive | inactive |  | inactive | inactive | inactive | inactive |  |
| CCCc1ccc(OC)cc1 | inactive | inactive | inactive | inactive | inactive | inactive | inactive | inactive | inactive | inactive | inactive | inactive |  | inactive | inactive | inactive | inactive | inactive |
| CCCCN(CCCC)CCC(O)c1cc2c(Cl)cc(Cl)cc2c2cc(C(F)(F)F)ccc12 (stereo not given) | 21.1 µM (active) | inactive | inactive | inactive | inactive | inactive | inactive | inactive | inactive | inactive | inactive | inactive | inactive | inactive | inactive | inactive | inactive |  |
| C=CC(=O)NC(C)(C)C | inactive | inactive | inactive | inactive | inactive | inactive | inactive | inactive | inactive | inactive | inactive | inactive | inactive |  |  | inactive | inactive | inactive |
| CCCc1nc(C)c2c(=O)[nH]c(-c3cc(S(=O)(=O)N4CCN(CC)CC4)ccc3OCC)nn12 | inactive | inactive | inactive | inactive | inactive | inactive | inactive | inactive | inactive | inactive | inactive | inactive |  | inactive |  | inactive | inactive |  |
| CC[N+](CC)(CC)CCOC(=O)C(C1CCCC1)C1CCCC1 | inactive | inactive | inactive | inactive | inactive | inactive | inactive | inactive | inactive | inactive | 0.0016 µM (active) | inactive |  | inactive | inactive | inactive | inactive |  |
| CCCCCCCCC(CO)CCCCCC (stereo not given) | inactive | inactive | inactive | inactive | inactive | inactive | inactive | inactive | inactive | inactive | inactive | inactive |  | inactive | inactive | inactive | inactive | inactive |
| CC(C)=CCCC(C)CC(=O)O (stereo not given) | inactive | inactive | inactive | inactive | inactive | inactive | inactive | inactive | inactive | inactive | inactive | inactive | inactive | inactive |  | inactive | inactive |  |
| C[C@H]1COc2c(C3(N)CC3)c(F)cc3c(=O)c(C(=O)O)cn1c23 | inactive | inactive | inactive | inactive | inactive | inactive | inactive | inactive | inactive | inactive | inactive | inactive |  | inactive | inactive | inactive | inactive | inactive |
| Oc1ccccc1F | inactive | inactive | inactive | inactive | inactive | inactive | inactive | inactive | inactive | inactive | inactive | inactive | inactive | inactive |  | inactive | inactive |  |
| CC(C)C(=O)OCCc1ccccc1 | inactive | inactive | inactive | inactive | inactive | inactive | inactive | inactive | inactive | inactive | inactive | inactive | inactive | inactive | inactive | inactive | inactive |  |
| CC(C)c1ccc2cc(C(C)C)ccc2c1 | inactive | 48.6 µM (active) | inactive | inactive | inactive | inactive | inactive | inactive | inactive | inactive | inactive | inactive |  | inactive | inactive |  | inactive | inactive |
